Unmarked numbers belong to inactive results. Results filed as inconclusive are left out. Calls of active or inactive are those of the source. Unless noted, calls follow the shape of the dose curve; as a rule, active = well fitted curve in either direction with a large enough effect (not every such curve was filed as active); inconclusive = small, poorly fitted or top-dose-only effect, or another doubt; inactive = flat fitted curve, though single readings scatter.
Legend:
[1] = NFAT Signaling Pathway (AID 444); conditions: Jurkat NFAT-bla M1, carbachol, beta-lactamase ratio, 5 h; at 17.2 µM (top of the series) unless noted;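 also: carbachol stimulus at about its EC50 of 1 µM final; % is scaled to controls: 0 for no effect and ±100 for the full control effect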
In short: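 Jurkat cells carrying an NFAT-driven β-lactamase reporter and co-transfected muscarinic M1 receptor were treated with compound plus carbachol (1 uM final, an EC50 level) for 5 h at 37 °C. CCF4 loading followed for 1 h at RT; 460/530 nm ratio gave %activity.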

[2] = biological target: Glucocorticoid receptor (Homo sapiens) (UniProt P04150); experiment: GR-GFP Redistribution (AID 450;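 active = compounds whose dose series gives a full or clear partial fitted curve of increased nuclear translocation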; also: potency is read from the fitted curve at half-maximal effect)
Sequence of Glucocorticoid receptor (Homo sapiens) (P04150 whole entry, looked up, the tested form may be a part): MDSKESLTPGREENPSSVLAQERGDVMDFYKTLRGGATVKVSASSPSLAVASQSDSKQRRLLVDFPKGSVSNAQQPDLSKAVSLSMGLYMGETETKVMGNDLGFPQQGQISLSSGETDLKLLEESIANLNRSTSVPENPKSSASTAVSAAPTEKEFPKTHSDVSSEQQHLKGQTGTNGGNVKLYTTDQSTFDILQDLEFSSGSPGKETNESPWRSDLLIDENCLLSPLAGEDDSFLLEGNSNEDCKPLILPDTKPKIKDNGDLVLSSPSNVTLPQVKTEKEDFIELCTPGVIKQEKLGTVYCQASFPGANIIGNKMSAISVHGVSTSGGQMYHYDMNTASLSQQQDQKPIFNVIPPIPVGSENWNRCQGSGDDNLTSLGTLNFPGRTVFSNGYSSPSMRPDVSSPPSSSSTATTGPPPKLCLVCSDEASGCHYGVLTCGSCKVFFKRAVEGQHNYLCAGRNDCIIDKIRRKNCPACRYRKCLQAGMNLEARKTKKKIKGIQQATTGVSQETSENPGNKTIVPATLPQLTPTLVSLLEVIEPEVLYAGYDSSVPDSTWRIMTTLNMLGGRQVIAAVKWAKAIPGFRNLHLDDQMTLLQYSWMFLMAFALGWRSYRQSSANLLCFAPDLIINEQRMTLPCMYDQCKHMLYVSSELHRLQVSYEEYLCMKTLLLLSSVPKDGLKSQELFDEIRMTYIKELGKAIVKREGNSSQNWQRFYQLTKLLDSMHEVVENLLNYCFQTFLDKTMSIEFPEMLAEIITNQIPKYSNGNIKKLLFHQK

[3] = Stat Signaling Pathway (AID 446); conditions: ME-180 SIE beta-lactamase reporter, IL-6 stimulated, 5 h; at 17.2 µM (top of the series) unless noted;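 also: ME-180 cervical cancer cells given 40 pM IL-6 alongside compound; SIE-controlled beta-lactamase reporter measured as 460/530 nm FRET emission ratio; % is scaled to controls: 0 for no effect and ±100 for the full control effect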
In short: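 IL-6/STAT signaling read in ME-180 cells via an SIE beta-lactamase reporter. Stimulus was 40 pM IL-6 (its AC50) for 5 hrs, so both activation and inhibition register.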

[4] = qHTS Assay for Identification of Small Molecule Agonists for Hypoxia Response Element Signaling Pathway (AID 914; active = well fitted activation curve with a large enough effect in the signal ratio, with a control signal flat, not every such curve was filed as active; the % refers to the signal ratio; also: potency is read from the fitted curve at half-maximal effect); conditions: ME-180 (cervical carcinoma) HRE-bla reporter, beta-lactamase ratio, CoCl2, 17 h; activation: active compounds read high
In short: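 Reporter activity (beta-lactamase, CCF4 460nm/530nm ratio) in HRE-bla ME-180 cells is recorded after 17 h compound exposure with EC50 CoCl2 at 37 degrees Celsius. AC50 values come from titration data.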

[5] = biological target: Glucocorticoid receptor (Homo sapiens) (UniProt P04150); experiment: GR-EFC Redistribution (AID 451; calls by dose curve; also: potency is read from the fitted curve at half-maximal effect); conditions: CHO-K1 GR-EFC translocation, beta-gal luminescence, 2 h
In short: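 CHO-K1 cells stably expressing nuclear-localized β-gal enzyme acceptor and GR fused C-terminally to the enzyme donor fragment; ligand-driven nuclear translocation restores β-gal by complementation. Compounds titrated up to 46 uM final, 2 h at 37 °C; luminescence read.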

[6] = biological target: 3',5'-cyclic-AMP phosphodiesterase 4B (Homo sapiens) (UniProt Q07343); experiment: qHTS Assay for Inhibitors of PDE-IV (AID 607; active = well fitted activation curve with a large enough effect in the main read-out, with a control signal flat, not every such curve was filed as active; also: % of control where 0% means no effect)
Sequence of 3',5'-cyclic-AMP phosphodiesterase 4B (Homo sapiens) (Q07343 whole entry, looked up): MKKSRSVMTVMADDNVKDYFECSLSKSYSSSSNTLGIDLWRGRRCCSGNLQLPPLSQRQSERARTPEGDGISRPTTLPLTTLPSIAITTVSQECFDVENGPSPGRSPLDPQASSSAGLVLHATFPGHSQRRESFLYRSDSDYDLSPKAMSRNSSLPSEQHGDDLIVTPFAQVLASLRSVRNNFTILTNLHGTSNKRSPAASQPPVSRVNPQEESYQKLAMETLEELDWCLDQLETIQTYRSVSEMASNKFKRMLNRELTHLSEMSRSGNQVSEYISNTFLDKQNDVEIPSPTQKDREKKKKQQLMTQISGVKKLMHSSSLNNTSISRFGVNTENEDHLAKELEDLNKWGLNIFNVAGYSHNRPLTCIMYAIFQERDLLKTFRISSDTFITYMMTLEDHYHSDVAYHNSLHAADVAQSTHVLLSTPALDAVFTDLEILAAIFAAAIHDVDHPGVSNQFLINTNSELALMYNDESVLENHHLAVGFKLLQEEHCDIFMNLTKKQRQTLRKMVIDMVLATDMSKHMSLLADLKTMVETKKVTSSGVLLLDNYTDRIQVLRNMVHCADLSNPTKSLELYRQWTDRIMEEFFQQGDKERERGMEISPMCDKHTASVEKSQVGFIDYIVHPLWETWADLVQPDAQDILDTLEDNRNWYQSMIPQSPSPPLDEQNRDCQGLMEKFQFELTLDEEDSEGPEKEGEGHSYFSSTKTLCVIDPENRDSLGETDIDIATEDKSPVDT
In short: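 Live HEK293 cells with a modified cyclic nucleotide-gated (CNG) channel report intracellular cAMP via membrane-potential dye fluorescence (ex 535/em 590 nm). Endogenous PDE-IV was targeted. Compounds were tested at up to 22.9 uM final; RO 20-1724 100 uM served as control.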

[7] = biological target: Guanine nucleotide-binding protein G(i) subunit alpha-1 (Homo sapiens) (UniProt P63096); experiment: qHTS Assay for Inhibitors of RGS12 GoLoco Motif Activity (Green Fluorophore) (AID 879; active = well fitted curve in the direction sought with a large enough effect; an effect the other way counts as inactive or inconclusive;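 also: 0% = labeled peptide with Gαi1 and full inhibition = labeled peptide alone without protein; negative values mean loss of peptide binding seen as reduced polarization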)
Sequence of Guanine nucleotide-binding protein G(i) subunit alpha-1 (Homo sapiens) (P63096 whole entry, looked up): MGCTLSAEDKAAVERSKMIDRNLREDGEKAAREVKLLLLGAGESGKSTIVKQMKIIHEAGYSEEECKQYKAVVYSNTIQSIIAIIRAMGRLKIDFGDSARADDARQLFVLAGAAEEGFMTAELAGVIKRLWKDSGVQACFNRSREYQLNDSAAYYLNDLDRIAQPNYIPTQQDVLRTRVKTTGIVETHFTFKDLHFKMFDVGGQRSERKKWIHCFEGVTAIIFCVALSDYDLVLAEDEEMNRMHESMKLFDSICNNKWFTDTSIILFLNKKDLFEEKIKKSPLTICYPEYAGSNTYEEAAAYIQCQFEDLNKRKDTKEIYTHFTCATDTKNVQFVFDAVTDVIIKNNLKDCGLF
In short: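 Fluorescence polarization assay: 50 nM Gαi1 with 10 nM FITC-labeled RGS12 GoLoco peptide in 10 mM Tris pH 7.5, 150 mM NaCl, 0.1 mM GDP, 0.05% NP40, 10 min at room temperature with compound.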

[8] = qHTS Assay for Identification of Small Molecule Antagonists for NFkB Signaling Pathway (AID 895; active = well fitted inhibition curve with a large enough effect in the signal ratio, with a control signal flat, not every such curve was filed as active; the % refers to the signal ratio; also: potency is read from the fitted curve at half-maximal effect)
In short: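 NFkB-bla ME-180 cervical carcinoma cells with beta-lactamase reporter under NFkB response element; compounds added, then TNF alpha at 10 pM final (EC50), 5 h at 37 C. LiveBLAzer substrate 2 h, room temperature; emission 460/530 nm at 405 nm excitation.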

[9] = qHTS Assay for Identification of Small Molecule Agonists for Thrombopoietin (TPO) Signaling Pathway (AID 917; active = well fitted curve in the direction sought with a large enough effect; an effect the other way counts as inactive or inconclusive; also: % is scaled to controls: 0 for no effect and ±100 for the full control effect)
In short: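 IL-3-dependent murine pro-B Ba/F3 cells, stably transfected with human TPO receptor and GpIIb-promoter luciferase, are incubated 24 hrs at 37 C with test compound and 26 pM TPO; luciferase signal is read after 10 min at room temperature.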

[10] = biological target: Muscarinic acetylcholine receptor M1 (Rattus norvegicus) (UniProt P08482); experiment: qHTS Assay for Antagonists of Acetylcholine Muscarinic M1 Receptor: Kinetic Measurement of Intracellular Calcium Response (AID 943; active = well fitted curve in the direction sought with a large enough effect; an effect the other way counts as inactive or inconclusive; also: nearly all actives have a fitted effect of over 75% in size)
Sequence of Muscarinic acetylcholine receptor M1 (Rattus norvegicus) (P08482 whole entry, looked up): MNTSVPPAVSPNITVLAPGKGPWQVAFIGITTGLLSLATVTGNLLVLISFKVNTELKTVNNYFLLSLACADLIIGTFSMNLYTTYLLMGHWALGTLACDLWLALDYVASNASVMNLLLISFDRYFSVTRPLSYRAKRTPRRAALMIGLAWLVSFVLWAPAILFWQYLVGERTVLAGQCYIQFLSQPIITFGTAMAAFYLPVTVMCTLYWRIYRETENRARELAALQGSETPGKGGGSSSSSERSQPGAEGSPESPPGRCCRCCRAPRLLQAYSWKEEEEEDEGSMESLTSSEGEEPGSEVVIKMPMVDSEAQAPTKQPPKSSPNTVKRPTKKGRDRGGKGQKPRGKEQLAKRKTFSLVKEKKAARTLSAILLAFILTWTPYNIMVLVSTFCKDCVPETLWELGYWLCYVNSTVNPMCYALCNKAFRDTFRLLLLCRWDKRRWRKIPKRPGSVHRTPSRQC
In short: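 CHO cells expressing rat M1 receptor, Fluo-4 loaded, preincubated 10 min with compound, then stimulated with EC80 carbachol (100 nM final). Kinetic calcium fluorescence over 4 min; response taken as peak over basal signal.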

[11] = biological target: Muscarinic acetylcholine receptor M1 (Rattus norvegicus) (UniProt P08482); experiment: qHTS Assay for Antagonists of Acetylcholine Muscarinic M1 Receptor: Measurement of IP-One Response (AID 944; active = well fitted curve in the direction sought with a large enough effect; an effect the other way counts as inactive or inconclusive; also: nearly all actives have a fitted effect of over 75% in size)
In short: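 CHO cells stably expressing rat M1, pretreated 10 min with compound, then stimulated 30 min with carbachol at EC80 (200 nM) in LiCl-containing buffer pH 7.4; IP1 accumulation read by HTRF competition (665/620 nm).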

[12] = biological target: Pyruvate kinase (Leishmania mexicana) (UniProt Q27686); experiment: qHTS Validation Assay for Inhibitors of Leishmania Mexicana Pyruvate Kinase (AID 945; active = well fitted curve in the direction sought with a large enough effect; an effect the other way counts as inactive or inconclusive;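 also: 0% = DMSO only neutral control wells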)
Sequence of Pyruvate kinase (Leishmania mexicana) (Q27686 2-499 E452W): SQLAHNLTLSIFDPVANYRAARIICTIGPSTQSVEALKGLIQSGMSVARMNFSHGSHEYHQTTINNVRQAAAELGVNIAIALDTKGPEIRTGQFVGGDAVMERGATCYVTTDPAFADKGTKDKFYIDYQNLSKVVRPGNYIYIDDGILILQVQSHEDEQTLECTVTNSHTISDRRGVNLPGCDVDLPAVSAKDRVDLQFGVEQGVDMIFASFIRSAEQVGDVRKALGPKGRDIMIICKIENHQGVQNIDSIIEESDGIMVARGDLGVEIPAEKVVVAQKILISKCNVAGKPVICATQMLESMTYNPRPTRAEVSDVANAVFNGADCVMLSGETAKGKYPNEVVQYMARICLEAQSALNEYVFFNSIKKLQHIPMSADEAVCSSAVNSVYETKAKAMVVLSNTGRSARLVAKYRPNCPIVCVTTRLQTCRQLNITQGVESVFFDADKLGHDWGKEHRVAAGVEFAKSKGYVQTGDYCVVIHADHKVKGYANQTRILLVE
In short: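 Mutant LmPYK (E451W), 0.2 nM, plus 0.5 mM PEP and 0.1 mM ADP in 50 mM imidazole pH 7.2 containing 0.01% Tween 20 and 0.05% BSA. Incubated 1 h at room temperature; luminescence via PKLight, normalized to DMSO.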

[13] = biological target: Pyruvate kinase PKM (Homo sapiens) (UniProt P14618); experiment: qHTS Assay for Activators of Human Muscle Pyruvate Kinase (AID 954; active = well fitted curve in the direction sought with a large enough effect, not every such curve was filed as active;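 also: 0% = uninhibited enzyme and -100% = no enzyme or full thiadiazolimine inhibition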)
Sequence of Pyruvate kinase PKM (Homo sapiens) (P14618 whole entry, looked up): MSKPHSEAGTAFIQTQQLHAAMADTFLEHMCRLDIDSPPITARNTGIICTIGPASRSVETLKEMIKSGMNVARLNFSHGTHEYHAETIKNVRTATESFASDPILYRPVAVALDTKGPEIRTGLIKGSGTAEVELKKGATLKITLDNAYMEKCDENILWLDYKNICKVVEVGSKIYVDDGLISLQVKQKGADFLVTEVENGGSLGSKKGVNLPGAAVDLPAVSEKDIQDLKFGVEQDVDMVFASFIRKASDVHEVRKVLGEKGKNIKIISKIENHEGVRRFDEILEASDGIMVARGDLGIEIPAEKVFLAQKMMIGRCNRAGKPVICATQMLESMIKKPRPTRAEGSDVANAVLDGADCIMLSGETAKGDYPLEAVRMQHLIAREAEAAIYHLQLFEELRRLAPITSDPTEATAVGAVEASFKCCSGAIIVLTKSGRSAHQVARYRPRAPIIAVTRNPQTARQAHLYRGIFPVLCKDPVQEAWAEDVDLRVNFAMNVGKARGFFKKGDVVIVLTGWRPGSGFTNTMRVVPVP
In short: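 Enzyme was run at intermediate activity so both inhibitors and activators could be detected. ATP formed from ADP and PEP by 0.1 nM human PKM2 during a 1 h room-temperature incubation was quantified by coupled luciferase luminescence.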

[14] = biological target: Alpha-galactosidase A (Homo sapiens) (UniProt P06280); experiment: Counterscreen for Glucocerebrosidase Inhibitors: qHTS Assay for Human alpha-Galactosidase at pH 4.5 (AID 992; active = well fitted curve in the direction sought with a large enough effect; an effect the other way counts as inactive or inconclusive; also: 0% is about no effect)
Sequence of Alpha-galactosidase A (Homo sapiens) (P06280 whole entry, looked up): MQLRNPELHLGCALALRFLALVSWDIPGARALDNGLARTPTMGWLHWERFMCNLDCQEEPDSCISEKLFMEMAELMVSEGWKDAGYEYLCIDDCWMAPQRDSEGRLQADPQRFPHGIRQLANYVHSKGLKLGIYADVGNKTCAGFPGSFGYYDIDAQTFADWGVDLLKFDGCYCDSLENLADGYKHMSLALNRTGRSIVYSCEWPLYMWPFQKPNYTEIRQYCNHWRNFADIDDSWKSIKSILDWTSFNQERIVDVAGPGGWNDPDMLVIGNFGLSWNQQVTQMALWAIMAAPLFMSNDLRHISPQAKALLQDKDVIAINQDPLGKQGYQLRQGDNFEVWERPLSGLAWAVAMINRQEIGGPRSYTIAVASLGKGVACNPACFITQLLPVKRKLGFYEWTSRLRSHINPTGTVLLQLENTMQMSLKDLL
In short: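 Read-out is 4-methylumbelliferone fluorescence (365 nm excitation, 440 nm emission) after a pH 10 NaOH/glycine stop. Reactions held 2 nM enzyme and 80 uM substrate at pH 4.5 for 20 min at room temperature.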

[15] = biological target: alpha-glucosidase (Oryza sativa, rice) (UniProt Q653V4); experiment: Counterscreen for Glucocerebrosidase Inhibitors: qHTS Assay for Rice alpha-Glucosidase at pH 5.0 (AID 997; active = well fitted curve in the direction sought with a large enough effect; an effect the other way counts as inactive or inconclusive;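 also: 0% = full activity with enzyme and -100% = basal without enzyme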)
In short: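 Rice alpha-glucosidase (4 nM final) with 400 uM 4-methylumbelliferyl-alpha-D-glucopyranoside in citrate buffer pH 5.0, 20 min at room temperature, stopped at pH 10; fluorescence 365/440 nm, compounds 0.7 nM–77 uM, AC50 from Hill fits.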

COc1ccccc1-c1nn2c(-c3ccc(C(C)(C)C)cc3)nnc2s1
activity change, negative = inhibition [1]: -12.3% | Potency [2]: > 20.6 µM

CCN1CCc2c(C#N)c(N3CCCCC3)nc(NCc3ccccc3)c2C1
activity, negative = inhibition [3]: 5.55% | Potency [2]: > 20.6 µM

CSc1nc2[nH]c3c(c2c2ncnn12)CCCC3
activity, negative = inhibition [3]: -26.5% | Potency [2]: > 20.6 µM

CCOC(=O)c1cc2c(=O)n3cccc(C)c3nc2n(C)c1=N
activity change, negative = inhibition [1]: -13% | Potency [2]: > 20.6 µM | Potency [4]: 6.31 µM (active)

Nc1ncnc2c1ncn2[C@@H]1O[C@@H](CO)[C@H](O)[C@@H]1O
activity change, negative = inhibition [1]: 4.32% [at 38 µM] | Potency [2]: > 46 µM | Potency [5]: > 46 µM | Potency [6]: inactive | outcome [7]: inactive | Potency [8]: 4.47 µM (active) | Potency [9]: inactive | Potency [10]: inactive | Potency [11]: inactive | Potency [12]: inactive | outcome [13]: inactive | outcome [14]: inactive | outcome [15]: inactive

OCCNc1ncnc2c1c(-c1ccccc1)c(-c1ccccc1)n2Cc1ccco1
activity change, negative = inhibition [1]: -23.1% | Potency [2]: > 20.6 µM

CCOC(=O)CSc1nc(N)c(C(=O)Nc2ccc(N(C)C)cc2)s1
activity change, negative = inhibition [1]: 0.0938% | Potency [2]: > 20.6 µM

CCCOc1ccc(Cl)cc1CN1CCOCC1
activity, negative = inhibition [3]: 8.53% | Potency [2]: > 20.6 µM

Cc1ccc(NC(=O)CSC2=C(C#N)C(c3ccc4c(c3)OCO4)CC(=O)N2)cc1C (stereo not given)
activity change, negative = inhibition [1]: -0.339% | Potency [2]: > 20.6 µM

Cc1ccc(N2CC(C(=O)Nc3ccc(N(C)C)cc3)CC2=O)cc1C (stereo not given)
activity change, negative = inhibition [1]: 21.8% | Potency [2]: > 20.6 µM

O=C(Oc1oc(-c2ccco2)nc1C=Nc1ccccc1)c1ccco1
activity change, negative = inhibition [1]: -124% (active) | Potency [2]: > 20.6 µM

C=CCn1c(N)c(C(=O)Nc2ccccc2)c2nc3ccccc3nc21
activity change, negative = inhibition [1]: -5.29% | Potency [2]: > 20.6 µM | Potency [4]: 5.01 µM (active)

COc1ccccc1N1CCN(CCCCOc2ccc(F)cc2)CC1
activity, negative = inhibition [3]: 5.73% | Potency [2]: > 20.6 µM

COc1cc(C(=O)OCCN2CCCCC2)ccc1O
activity, negative = inhibition [3]: 4.68% | Potency [2]: > 20.6 µM

CCSc1nc(N)c(C#N)c(-c2ccccc2Cl)c1C#N
activity change, negative = inhibition [1]: -7.47% | Potency [2]: > 20.6 µM

C#CCSC1=C(C#N)C(c2cccs2)C(C(=O)OCC)=C(C)N1 (stereo not given)
activity change, negative = inhibition [1]: -26.3% | Potency [2]: > 20.6 µM

CC(=Nc1cccc(O)c1)c1sc2ccccc2c1O
activity change, negative = inhibition [1]: -27.3% | Potency [2]: > 20.6 µM

COc1ccccc1N1C(=O)C2ON(c3ccccc3)C(c3ccc(N(C)C)cc3)C2C1=O (stereo not given)
activity, negative = inhibition [3]: -10.2% | Potency [2]: > 20.6 µM

COc1ccccc1C(=O)NC(=Nc1nc2ccccc2o1)NC(=O)c1ccccc1OC
activity change, negative = inhibition [1]: -110% (active) | Potency [2]: > 20.6 µM

N#CC1=C2SCC(O)(c3ccccc3)N2C(=O)CC1c1ccccc1 (stereo not given)
activity, negative = inhibition [3]: -21.7% | Potency [2]: > 20.6 µM

CN(C)c1ccc(NC(=O)c2sc(SCC(=O)Nc3nccs3)nc2N)cc1
activity change, negative = inhibition [1]: 2.32% | Potency [2]: > 20.6 µM

Cc1sc(-n2c(C)cc(/C=N/n3cnnc3)c2C)c(C#N)c1C
activity change, negative = inhibition [1]: -9.91% | Potency [2]: > 20.6 µM

O=C(c1ccccc1)C(CCC(CN1CCOCC1)C(=O)c1ccccc1)CN1CCOCC1 (stereo not given)
activity, negative = inhibition [3]: -25.4%

O=C(Oc1oc(-c2ccco2)nc1C=Nc1ccccc1)c1ccoc1
activity change, negative = inhibition [1]: -123% (active) | Potency [2]: > 20.6 µM

NCCN1C(=O)c2ccccc2[C@@]1(O)c1ccc(Cl)cc1
activity, negative = inhibition [3]: 2.46% [at 7.69 µM]

CCN(CC)CCOC(=O)c1c(C)n(C)c2ccc(OC)cc12
activity, negative = inhibition [3]: 11.9% | Potency [2]: > 20.6 µM

CCCCNc1c(CN)cnc2cc(Cl)ccc12
activity, negative = inhibition [3]: -10.8% [at 7.69 µM]

CSc1nc(N)c(C#N)c(-c2ccccc2Cl)c1C#N
activity change, negative = inhibition [1]: 19.4% | Potency [2]: > 20.6 µM

COc1ccc(C(=O)CSC2=C(C#N)C3(CCCCC3)C(C#N)=C(N)N2)cc1
activity change, negative = inhibition [1]: 14.6% | Potency [2]: > 20.6 µM

COc1ccc(-c2nnc3sc(-c4ccccc4OC)nn23)cc1
activity change, negative = inhibition [1]: -23.6% | Potency [2]: > 20.6 µM

COc1cccc(OCCN2CCN(c3ncnc4c3cnn4-c3ccccc3)CC2)c1
activity change, negative = inhibition [1]: -29.6% | Potency [2]: > 20.6 µM

CN(Cc1ccccc1)c1ncnc2ccc(Br)cc12
activity change, negative = inhibition [1]: -9.63% | Potency [2]: > 20.6 µM

N#Cc1ccc(-c2ccco2)nc1SCC(=O)c1ccc(Cl)cc1
activity, negative = inhibition [3]: -9.2% | Potency [2]: > 20.6 µM

CC1(C)Cc2c(sc3c2C2=NCCN2C=N3)CS1
activity, negative = inhibition [3]: 5.3% | Potency [2]: > 20.6 µM

O=C(COc1ccc(-c2nnc(N3CCCCC3)c3ccccc23)cc1)N1CCCCC1
activity change, negative = inhibition [1]: -4.72% | Potency [2]: > 20.6 µM

Cc1c(NC(=O)c2coc(=O)c(Br)c2)c(=O)n(-c2ccccc2)n1C
activity change, negative = inhibition [1]: -128% (active) | Potency [2]: > 20.6 µM

COc1cccc(-c2nnc3sc(-c4ccccc4)nn23)c1
activity, negative = inhibition [3]: -8.55%

O=C1CC(c2ccccc2)n2nc(NS(=O)(=O)c3ccccc3)nc2N1 (stereo not given)
activity change, negative = inhibition [1]: -10.9% | Potency [2]: > 20.6 µM

Cc1cc(-c2cc(-c3ccc(Cl)cc3)nc(N)c2C#N)co1
activity change, negative = inhibition [1]: 14.5% | Potency [2]: > 20.6 µM | Potency [4]: 7.94 µM (active)

COC(=O)c1ccc(Cn2cnc3c(sc4nc(N5CCOCC5)c5c(c43)CCCC5)c2=O)o1
activity, negative = inhibition [3]: -11.4% | Potency [2]: > 20.6 µM

COC(=O)CC1=C(C(=O)OC)C(c2ccncc2)C(C#N)=C(N)O1 (stereo not given)
activity, negative = inhibition [3]: 0.288% | Potency [2]: > 20.6 µM

COC(=O)c1ccccc1NC=C1C(=O)OC2(CCCCC2)OC1=O
activity, negative = inhibition [3]: 2.6% | Potency [2]: > 20.6 µM

CCOC(=O)c1[nH]c2ccc(Br)cc2c1NC(=O)CCN1CCC(C(=O)OCC)CC1
activity, negative = inhibition [3]: -11% | Potency [2]: > 20.6 µM

N#Cc1nc(-c2ccc(Cl)cc2)oc1N1CCCCC1
activity, negative = inhibition [3]: 2.4% | Potency [2]: > 20.6 µM

COc1cccc(-c2nc(NC(C)(C)C)c3ccccc3n2)c1O
activity, negative = inhibition [3]: -74.9% (active) | Potency [2]: > 20.6 µM

O=C(CCN1CCCC1Cc1ccccc1)c1ccc2c(c1)OCCO2 (stereo not given)
activity, negative = inhibition [3]: 14.7% | Potency [2]: > 20.6 µM

Cc1cc(NCCNC2=CC(=O)CCC2)nc2ccccc12
activity, negative = inhibition [3]: 4.57% | Potency [2]: > 20.6 µM

COc1cc(C2C(C#N)=C(N)Oc3cc(N)ccc32)cc(OC)c1OC (stereo not given)
activity, negative = inhibition [3]: -20.2% | Potency [2]: > 20.6 µM

N#CCSc1nc2c(c(=O)n1Cc1ccco1)C1(CCCC1)Cc1ccccc1-2
activity, negative = inhibition [3]: -1.5% | Potency [2]: > 20.6 µM

CCOc1ccc(C2=Nn3c(nnc3-c3ccccc3OC)SC2)cc1
activity, negative = inhibition [3]: -10.6% | Potency [2]: > 20.6 µM

— PubChem BioAssay (NCATS)
